Reference: PubChem BioAssay
A number with no mark means an inactive call. The source made the active and inactive calls.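 The calls were made as follows: active = inhibition at or above 50% relative to wild type and mutant plate controls; inactive = inhibition below 50%.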

experiment: loss of swimming-algae plug formation – whole organism, Chlamydomonas reinhardtii, WT vs cilia-less mutant, absorbance, 96-well, primary screen (AID 463189); conditions: Chlamydomonas reinhardtii gravitaxis, OD600 absorbance, 2 days; at 10 µM; hits give high values;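 also: 0% = wild type cc124 cells in DMSO and 100% = ciliumless bld1 mutant cells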

Row | Structure (SMILES) | inhibition
1 | Cc1cc2c(cc1Cl)N(C(=O)Nc1ccnc3ccccc13)CC2 | -0.614%
2 | NC(=O)c1ncn([C@@H]2O[C@H](CO)[C@@H](O)[C@H]2O)c1O | 13.2%
3 | CC(C(=O)O)c1ccc(CC2CCCC2=O)cc1 (centres undefined) | -6.18%
4 | COC(=O)c1c(-c2cc(OC)c(OC)c(OC)c2)c2ccc(OCc3ccccn3)cc2c(=O)n1-c1ccc(N)cc1 | 2.92%
5 | CCCc1c(-c2ccc(O)cc2)nn(-c2ccc(O)cc2)c1-c1ccc(O)cc1 | 6.07%
6 | Cc1cc(NC(=O)Nc2ccc3c(ccn3C)c2)sn1 | 5.1%
7 | CN1CCN(c2nc3cc(C(F)(F)F)ccc3n3cccc23)CC1 | 10.9%
8 | C=C(C)C1CC=C(C(=O)O)CC1 (centres undefined) | 1.75%
9 | Cc1cccc(C)c1OCC(C)N (centres undefined) | 7.46%
10 | O=c1cc(N2CCOCC2)oc2c(-c3ccccc3)cccc12 | 15.7%
11 | CCNC(=O)C1OC(n2cnc3c(NCc4ccccc4)ncnc32)C(O)C1O (centres undefined) | -0.03%
12 | O=c1onc2n1-c1cc(Br)ccc1OC2 | -0.03%
13 | COc1cc(Cc2cnc(N)nc2N)cc(OC)c1OC | 0.332%
14 | Nc1nc2[nH]c(=O)cnc2c(=O)[nH]1 | 5.48%
15 | Fc1ccc(C(OCCCc2cnc[nH]2)c2ccc(F)cc2)cc1 | -0.416%
16 | COC(=O)C(C)(N)Cc1ccc(O)cc1 (centres undefined) | 9.13%
17 | O=C1N(c2ccccc2)c2ccccc2C1(Cc1ccncc1)Cc1ccncc1 | -3.34%
18 | O=C1OC(=O)C2C3CCC(O3)C12 (centres undefined) | 2.39%
19 | O=[N+]([O-])c1cccc2c(Br)[nH]nc12 | 136% (active)
20 | CN(C)CCC=C1c2ccccc2C=Cc2ccccc21 | 12.9%

Row | Structure (SMILES) | inhibition
21 | Cn1c(=O)c2[nH]c(-c3ccc(S(=O)(=O)O)cc3)nc2n(C)c1=O | -2.33%
22 | NCCS(=O)O | 4.12%
23 | O=c1[nH]c(=O)c2nc3ccccc3nc2[nH]1 | -4.43%
24 | CCCCCC[C@@H]([C@@H](C)O)n1cnc2c(N)ncnc21 | -0.492%
25 | CN(C)CCCCSC(=N)N | 0.024%
26 | N[C@H](CO)C(=O)O | 3.16%
27 | N=C(N)c1ccccc1 | 7.5%
28 | CCSC(=N)N | 4.79%
29 | CN(C)CCN(Cc1cccs1)c1ccccn1 | 2.59%
30 | CC1=C(CC(=O)O)c2cc(F)ccc2/C1=C\c1ccc(S(C)=O)cc1 (centres undefined) | 5.19%
31 | CC(C)Cc1ccc([C@H](C)C(=O)O)cc1 | 8.1%
32 | CCCCNc1c(C(=O)OCC)c(C)nc2c1cnn2CC | 8.88%
33 | N#CC(Cc1ccc(O)c(O)c1)C(=O)N1CCc2ccccc21 (centres undefined) | 0.886%
34 | O=C1NC(O)=NC1(c1ccccc1)c1ccccc1 | -1.32%
35 | c1cnc2c(c1)ccc1cccnc12 | 10.8%
36 | C/C=C1\C(=O)CC2C3CCC4=CC(=O)CC[C@]4(C)C3CC[C@]12C (some centres undefined) | 0.131%
37 | Ic1ccc(N2CCN(Cc3c[nH]c4ncccc34)CC2)cc1 | 7.68%
38 | O=[N+]([O-])c1ccc(CSc2ncnc3c2ncn3[C@@H]2O[C@H](CO)[C@H](O)C2O)cc1 (some centres undefined) | -2.08%
39 | N[C@@H](Cc1c[nH]c2ccc(O)cc12)C(=O)O | 4.83%
